Measured values: ChEMBL document CHEMBL2218924, “A broad activity screen in support of a chemogenomic map for kinase signalling research and drug discovery” (Biochem J, 2013)

What was measured:
[1] = target: G protein-coupled receptor kinase 5 (Homo sapiens) (UniProt P34947); settings: at 1 µM
[2] = target: G protein-coupled receptor kinase 6 (Homo sapiens) (UniProt P43250); settings: at 1 µM
Sequence of G protein-coupled receptor kinase 6 (Homo sapiens) (P43250 whole entry, looked up): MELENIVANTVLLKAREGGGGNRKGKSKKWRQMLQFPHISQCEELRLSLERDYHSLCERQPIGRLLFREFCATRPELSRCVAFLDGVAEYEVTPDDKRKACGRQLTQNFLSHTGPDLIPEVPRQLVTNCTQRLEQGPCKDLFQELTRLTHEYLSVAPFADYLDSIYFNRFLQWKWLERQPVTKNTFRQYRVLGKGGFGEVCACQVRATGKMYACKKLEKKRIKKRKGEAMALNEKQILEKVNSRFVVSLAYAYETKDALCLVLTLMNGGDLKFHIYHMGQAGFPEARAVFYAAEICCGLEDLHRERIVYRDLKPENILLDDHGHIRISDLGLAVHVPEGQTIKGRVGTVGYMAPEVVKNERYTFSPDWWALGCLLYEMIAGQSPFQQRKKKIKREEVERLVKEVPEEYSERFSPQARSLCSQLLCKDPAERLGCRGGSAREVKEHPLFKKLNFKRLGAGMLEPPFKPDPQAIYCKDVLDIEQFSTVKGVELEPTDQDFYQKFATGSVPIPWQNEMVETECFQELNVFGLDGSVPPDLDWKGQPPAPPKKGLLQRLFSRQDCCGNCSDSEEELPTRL

Sequence of G protein-coupled receptor kinase 5 (Homo sapiens) (P34947 whole entry, looked up): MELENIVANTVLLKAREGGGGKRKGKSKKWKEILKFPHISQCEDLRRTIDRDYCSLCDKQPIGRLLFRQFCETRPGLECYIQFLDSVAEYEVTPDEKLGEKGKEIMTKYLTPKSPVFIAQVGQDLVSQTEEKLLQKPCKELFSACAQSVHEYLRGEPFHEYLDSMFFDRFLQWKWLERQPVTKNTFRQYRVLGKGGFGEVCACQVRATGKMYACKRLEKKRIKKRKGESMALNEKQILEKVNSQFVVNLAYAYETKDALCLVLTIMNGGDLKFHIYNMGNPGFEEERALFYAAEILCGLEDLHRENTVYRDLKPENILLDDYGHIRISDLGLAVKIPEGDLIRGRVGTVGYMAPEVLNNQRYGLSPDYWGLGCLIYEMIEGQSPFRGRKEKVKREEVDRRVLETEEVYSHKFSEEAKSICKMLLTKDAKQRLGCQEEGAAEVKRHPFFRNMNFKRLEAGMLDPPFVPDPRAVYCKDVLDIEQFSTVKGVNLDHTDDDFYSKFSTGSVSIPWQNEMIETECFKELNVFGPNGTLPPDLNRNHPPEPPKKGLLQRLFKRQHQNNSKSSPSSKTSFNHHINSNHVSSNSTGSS

Structure (SMILES)	residual activity [1] [%]	residual activity [2] [%]
CC[n+]1c(/C=C/N(C)c2ccccc2)n(-c2ccccc2)c2ccc(-c3nc4ccccc4s3)cc21	108	101
CCCCc1c(-c2ccc(O)cc2)[nH]c2nccnc12	93	98
Cc1ccc(NC2=CC(=O)c3sc(C)nc3C2=O)cc1	93	96
O=Nc1c(-c2c(O)[nH]c3ccccc23)[nH]c2ccccc12	92	81
O=c1cc(N2CCNCC2)oc2c(-c3ccccc3)cccc12	81	102
CN(C)CCCn1cc(C2=C(c3c[nH]c4ccccc34)C(=O)NC2=O)c2ccccc21	61	87
Oc1ccc(-c2nc(-c3ccc(F)cc3)c(-c3ccncc3)[nH]2)cc1	109	109
CN(C)c1ccc(/C=C2\C(=O)Nc3ccccc32)cc1	91	97
COc1cccc(-c2cc(=O)c3ccccc3o2)c1N	100	99
O=c1c2ccccc2[nH]c(=S)n1CCN1CCC(=C(c2ccc(F)cc2)c2ccc(F)cc2)CC1	101	91
Cn1cnc2cc3c(Nc4cccc(Br)c4)ncnc3cc21	109	97
CC(C)n1cnc2/c(=N/c3cccc(Cl)c3)nc(NCCO)[nH]c21	92	90
Cc1cc2ncc(-c3ccccc3)nc2cc1C	106	95
c1ccc(-c2n[nH]cc2-c2ccnc3ccccc23)nc1	103	96
Cc1ccc(S(=O)(=O)/C=C/C#N)cc1	96	92
CCN(CC)CCNC(=O)c1c(C)[nH]c(/C=C2\C(=O)Nc3ccc(Cl)cc32)c1C	68	68
Ic1cccc(CSc2nnc(-c3ccncc3)o2)c1	89	89
Oc1c2ccccc2c2c3c(cccc13)N=N2	84	87
CCC(=O)Nc1ccc2ncnc(Nc3cccc(Br)c3)c2c1	114	97
NC(=O)Nc1sc(-c2ccc(F)cc2)cc1C(N)=O	93	85
COc1cc2ncnc(N3CCN(C(=O)Nc4ccc(Oc5ccccc5)cc4)CC3)c2cc1OC	95	85
Oc1n[nH]c2nnc(-c3c(-c4ccccc4)nn4ccccc34)cc12	87	83

Structure (SMILES)	residual activity [1] [%]	residual activity [2] [%]
COc1cc2ncnc(Nc3ccc(Oc4ccccc4)cc3)c2cc1OC	90	93
Cc1cncc2cccc(S(=O)(=O)N3CCCN(C(=O)CN)C[C@H]3C)c12	98	84
Cn1cc(/C=C2\C(=O)Nc3ccc(S(N)(=O)=O)cc32)c2ccccc21	62	96
C[C@@H](N)[C@H]1CC[C@H](C(=O)Nc2ccncc2)CC1	92	106
O=c1c(-c2ccc(F)cc2)c(-c2ccncc2)[nH]n1-c1ccc(Cl)cc1	101	99
CO[C@@H]1[C@H](N(C)C(=O)c2ccccc2)C[C@H]2O[C@]1(C)n1c3ccccc3c3c4c(c5c6ccccc6n2c5c31)C(=O)NC4	82	79
O=C(CCCc1ccc(-c2ccccc2F)cc1)Nc1ccc(O)cc1	101	101
O=C1NC(=O)c2cc(Nc3ccc(F)cc3)c(Nc3ccc(F)cc3)cc21	104	85
CC(C)[C@H](CO)Nc1nc(Nc2cc(N)cc(Cl)c2)c2ncn(C(C)C)c2n1	89	90
COc1cc2ncnc(Nc3ccc(O)c(Br)c3)c2cc1OC	89	85
O=C1Nc2ccc(Br)cc2/C1=C\c1cc2c([nH]1)CCCC2	104	102
O=C1NC(=O)c2c1c1c3ccccc3[nH]c1c1[nH]c3cc(Br)ccc3c21	102	102
O=c1cc(N2CCOCC2)oc2c1ccc1ccccc12	103	96
Nc1ncnc2c1cnn2-c1ccccc1		93
N#CC(C#N)=C(N)/C(C#N)=C/c1ccc(O)cc1		94
O=C(c1ccccc1)c1ccc(N2CCOCC2)cc1O		96
O=C(Nc1cccc(Nc2cc(Nc3cccc(C(F)(F)F)c3)ncn2)c1)C1CC1	102	98
NC(=O)c1cccc(-c2cc(Nc3ccc(OC(F)(F)F)cc3)ncn2)c1		94
O=c1cc(-c2cccc3c2Sc2ccccc2S3)oc(N2CCOCC2)c1	99	100
COc1ccc(-c2cnc3c(-c4ccsc4)cnn3c2)cc1		99
CCN(CC)C(=O)c1ccc(Nc2nc(OCC3CCCCC3)c3nc[nH]c3n2)cc1		97
O=C(O)/C=C/c1cc(Br)c(Br)c(Br)c1Br		99
